# Assay outcomes as filed in PubChem BioAssay.
# PNC inhibitor – High Content Assay for Compounds that inhibit the Assembly of the Perinucleolar Compartment; PC3M PTB-GFP, PNC prevalence imaging, 16 h; stronger effect = lower value; activity change (PNC), negative = inhibition, % at 10 µM; 140,000 compounds, 3.1% hits;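 active means readout at or below -70, meaning at least 70% loss of cells showing the perinucleolar compartment, a nuclear body marking cancer cells; inconclusive means readout between -30 and a set limit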;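 further: plate controls were DMSO wells for no effect and camptothecin positive control wells for full effect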
#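 PC3M cells stably expressing PTB-GFP, 750–1000 cells/well, treated 16 h at 37 °C with compound (23 nl of library stock), in duplicate. After paraformaldehyde fixation and Hoechst stain, imaged at 20x; PNC prevalence scored by image analysis.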
# KinaseGlo FLuc – Counterscreen for Luciferase (Kinase-Glo TM) Inhibition. 200,000 compounds, 0.28% hits. Potency, µM (titrated, usually from 38.3 µM), for inactives: at the top dose activity change, negative = inhibition, most hits filed as inhibitors. Luciferin 4-monooxygenase (Photuris pensylvanica), Q27757. Kinase-Glo luciferase, ATP luminescence, 8 min; active means well fitted inhibition curve with a large enough effect; inconclusive means small, poorly fitted or top-dose-only effect; further: potency means the concentration at half of the fitted maximal effect; nearly all actives have a fitted effect of over 60% in size
#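 Compounds were added to a substrate mix at pH 7.2 (50 mM imidazole, 10 uM ATP, within the enzyme's linear range), followed by Kinase-Glo detection reagent; luminescence was measured after 8 minutes at ambient temperature.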
# IMPase cell inh – qHTS Assay for Identifying the Cell-Membrane Permeable IMPase Inhibitors; CHO-M1 cells, IP1 accumulation, HTRF TR-FRET ratio; AID 901, 2007; inhibition (IP1 accumulation), % at 46.1 µM; Inositol monophosphatase 1 (Rattus norvegicus), P97697; 120,000 tested, under 10 active; active means well fitted curve in the direction sought with a large enough effect in the signal ratio, not every such curve was filed as active; inconclusive means small, poorly fitted or top-dose-only effect, or a change in a side signal; inactive means no such curve, though single readings can be large or run the other way; the % refers to the signal ratio;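 further: cells stimulated with carbachol in lithium chloride buffer; plate controls were DMSO basal wells for no effect and reference inhibitor wells for full effect; higher means more IMPase inhibition seen as more IP1 and lower FRET ratio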
# Target sequence (P97697 whole entry, looked up): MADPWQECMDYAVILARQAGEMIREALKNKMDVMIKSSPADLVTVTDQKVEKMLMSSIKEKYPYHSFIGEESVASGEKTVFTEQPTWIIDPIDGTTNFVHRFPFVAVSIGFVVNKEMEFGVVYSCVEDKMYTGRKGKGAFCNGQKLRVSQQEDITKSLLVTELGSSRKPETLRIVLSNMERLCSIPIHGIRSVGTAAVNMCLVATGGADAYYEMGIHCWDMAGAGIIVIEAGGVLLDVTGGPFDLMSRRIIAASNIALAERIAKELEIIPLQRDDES
#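 The IP-One HTRF competitive assay in carbachol-stimulated CHO-M1 cells quantifies cellular IP1. Compounds spanned up to 46 uM final, and activity is expressed as AC50 from concentration-response fits of the ratio and donor data.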
# Lamin A splicing – qHTS Assay for Modulators of Lamin A Splicing; HeLa LMNA splicing GFP/RFP minigene ratio, 48 h; Potency, µM (highest dose often 46.1 µM), inactives show at the top dose ratio change, negative = inhibition, most hits filed as inhibitors; 200,000 compounds, 0.01% hits; AID 1487, 2009; active means well fitted inhibition curve with a large enough effect in the signal ratio, with a control signal flat, not every such curve was filed as active; inconclusive means small, poorly fitted or top-dose-only effect, or effect the other way, or a change in a side signal; the % refers to the signal ratio; further: potency means the concentration at half of the fitted maximal effect
#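 S3 HeLa cells stably expressing lamin A-EGFP splicing minigene plus DsRed2, 600 cells/well, 48 h compound exposure at 37C. Laser-scanning cytometry; analysed as GFP (500-530 nm)/RFP (575-640 nm) total intensity ratio; 0.5% DMSO vehicle.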
# ALDH1A1 inh – qHTS Assay for Inhibitors of Aldehyde Dehydrogenase 1 (ALDH1A1) | 220,000 compounds, 7.3% hits | Purified ALDH1A1, NADH fluorescence, propionaldehyde substrate | Potency, µM (highest dose often 75.3 µM), for the others: top-dose activity, negative = inhibition, usual class: inhibitors | Aldehyde dehydrogenase 1A1 (Homo sapiens), P00352;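 further: potency means the concentration at half of the fitted maximal effect; plate controls were no enzyme wells and a reference inhibitor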
# Target sequence (P00352 whole entry, looked up): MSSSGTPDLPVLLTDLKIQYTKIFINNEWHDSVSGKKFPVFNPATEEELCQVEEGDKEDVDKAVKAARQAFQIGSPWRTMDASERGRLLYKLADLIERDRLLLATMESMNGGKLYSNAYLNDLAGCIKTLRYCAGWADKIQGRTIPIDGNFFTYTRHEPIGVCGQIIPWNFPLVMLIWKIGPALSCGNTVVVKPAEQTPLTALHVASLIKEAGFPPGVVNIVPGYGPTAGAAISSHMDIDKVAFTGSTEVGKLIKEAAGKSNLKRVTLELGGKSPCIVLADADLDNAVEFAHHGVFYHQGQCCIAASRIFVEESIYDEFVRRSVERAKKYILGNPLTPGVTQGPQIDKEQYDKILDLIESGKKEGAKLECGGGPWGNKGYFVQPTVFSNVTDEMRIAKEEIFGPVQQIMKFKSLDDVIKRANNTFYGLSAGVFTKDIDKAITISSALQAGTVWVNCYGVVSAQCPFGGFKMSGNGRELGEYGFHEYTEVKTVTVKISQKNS
# HPGD block – qHTS Assay for Inhibitors of HPGD (15-Hydroxyprostaglandin Dehydrogenase). 15-hydroxyprostaglandin dehydrogenase [NAD(+)] (Homo sapiens), P15428. Potency, µM, for inactives: at the highest dose activity change, negative = inhibition, hits mostly inhibitors. purified HPGD, NADH fluorescence kinetic, PGE2 substrate. 150,000 compounds, 4.3% hits. AID 894, 2007; further: potency means the concentration at half of the fitted maximal effect
#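 NADH formation kinetics: reaction with 30 uM PGE2 and 1 mM NAD+ (final), 20 nM enzyme, Tris-HCl pH 8 with Tween 20, after 15 min compound preincubation at room temperature. Fluorescence change, last versus first of five reads.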
# Numbers without * were called inactive; ? = inconclusive; / = no result given; ! = not confirmed by another sample; [ ] = dose if it differs, or a comment. Sampled rows, rich in hits. Any-hit rate of the full collection: about 10%. Unless noted, the call rests on the fitted dose curve; in most records, active means well fitted inhibition curve with a large enough effect (not every such curve was filed as active); inconclusive means small, poorly fitted or top-dose-only effect, or another doubt; inactive means no such curve, though single readings can be large or run the other way. Unless noted, on the % scale 0 is the no-effect control and ±100 the full control effect.
SMILES,PNC inhibitor,KinaseGlo FLuc,IMPase cell inh,Lamin A splicing,ALDH1A1 inh,HPGD block
COc1ccccc1N(CC(=O)Nc1ccc2c(c1)OCO2)S(=O)(=O)c1ccccc1,2.2,-6.6%,-2.6,?,-5.7%,-25.6%
Cc1c(Cl)cccc1NC(=S)NNc1ncc(C(F)(F)F)cc1Cl,-4.5,2.1%,-1.6,1.4%,14.1µM*,-11.3%
N#CC1=C(N)Oc2cc(O)ccc2C1c1ccccc1 (centres undefined),49.2,2.3%,-11.2,-13.4%,?,-3.1%
CC(=O)Nc1cccc(C(=O)/C=C/c2ccco2)c1,22.4,-4.5%,5.1,-13.0%,10µM*,?
COC(=O)C1=C(O)/C(=C\c2cc(C)n(-c3ccccc3F)c2C)N=C1C,/,-1.3%,/,/,11.2µM*,/
Cc1ccc(OCc2nnc(SCc3cc(=O)[nH]c4ccccc34)n2-c2ccccc2)cc1,-25.5,0.6%,12.9,1.3%,7.8%,11.2µM*
CCCCCCn1c(CN2CCC(C)CC2)nc2c1c(=O)n(C)c(=O)n2C,-28.8,4.3%,-9.6,2.5%,?,-7.3%
Cc1onc(-c2ccccc2)c1-c1ccnn1S(=O)(=O)c1ccc(Cl)cc1,/,/,/,/,7.94µM*,/
O=C(CSc1ccc(-c2ccccn2)nn1)NC1CCCCC1,/,-1.6%,/,7.1%[46 µM],4.8%,/
Cc1ccc(Cc2nc3ccccc3nc2SCC(=O)NCc2ccccc2Cl)cc1,/,/,/,-10.2%[46 µM],/,/
COCCCn1c(SCC(=O)c2ccccc2)nc2ccccc2c1=O,/,2.9%,/,10.1%[9.22 µM],?,/
COc1ccc(NC2CC(=O)N(c3cccc([N+](=O)[O-])c3)C2=O)cc1 (centres undefined),/,-3.6%,/,/,?,/
CCOc1ccc(S(=O)(=O)N2CCN(C(=S)NCc3ccco3)CC2)cc1,-86.6*,-1.8%,/,?,-13.1%,-6.5%
Cc1ccc(-n2cc[nH]c2=S)cc1C,34.8,0.5%,/,-6.9%,?,22.4µM*
Cc1csc(SCC(=O)NCCc2ccc(Cl)cc2Cl)n1,0.0,1.0%,-2.3,-1.7%,1.1%,28.2µM*
Cc1cccc(N(Cc2cc3ccccc3[nH]c2=O)C(=O)c2ccco2)c1C,?,1.4%,-1.1,-12.7%,12.6µM*,-27.1%
COC(=O)c1ccc(C2/C(=C(/O)c3ccc(OC)cc3)C(=O)C(=O)N2c2cc(C)on2)cc1 (centres undefined),?,2.1%,-6.9,-0.1%,12.6µM*,?
CC(C)(C)N1C(=O)[C@H]2[C@H]3[C@H](O)[C@H](O)C/C(=N/OC[C@@H](O)COCc4ccco4)[C@H]3CC[C@@H]2C1=O,/,/,/,/,11.3%[13.5 µM],/
CN(C)c1ccc(/C=C/c2nc(-c3ccccc3O)n(-c3ccccc3)n2)cc1,/,/,-12.6,/,/,/
COc1ccc(NC(=O)/C=C/C(=O)O)cc1Cl,32.8,5.7%,-7.8[1.84 µM],-5.6%,?,-16.9%
CCC1(CC)NC(=O)N(CC(=O)OCn2nnc3ccccc3c2=O)C1=O,53.9,4.3%,10.1,3.8%,12.6µM*,-21.5%
CCn1c(C)nc2cc(C(=O)N/N=C/c3ccc(O)c(O)c3O)ccc21,/,-4.3%,/,/,1.41µM*,/
COc1cccc(C(=O)/C=C/c2ccc(N3CCCCC3)c([N+](=O)[O-])c2)c1,29.8,-4.2%,/,?,14.1µM*,-5.7%
COCCn1c(SCC(=O)N2CCc3ccccc3C2)nc2ccccc2c1=O,-7.1,4.0%,8.3,-4.6%,-12.5%,-2.9%
CN(C)c1ncc2nc(-c3ccc(F)cc3)c(=O)n(CCC#N)c2n1,/,-1.8%,/,/,?,?
SMILES,PNC inhibitor,KinaseGlo FLuc,IMPase cell inh,Lamin A splicing,ALDH1A1 inh,HPGD block
COc1ccc(-c2nc3cnc(OC)nc3n(-c3ccccc3)c2=O)cc1,/,/,/,1.4%,?,/
COc1ccc(C(=O)N2CC3(CC(c4cccc([N+](=O)[O-])c4)=NO3)C[C@H]2C(=O)NCC(N)=O)cc1 (some centres undefined),82.6,2.5%,17.6,8.0%,11.2µM*,?
Cc1cccc(N2C(=O)CS(=O)(=O)C23C(=O)N(Cc2c(F)cccc2Cl)c2ccccc23)c1 (centres undefined),/,/,/,2.4%[46 µM],/,/
C/C(Cn1nnc([N+](=O)[O-])n1)=N\NC(=O)c1ccccc1O,/,/,/,/,8.3%,/
Cn1c(SCC(=O)Nc2ccc3cn[nH]c3c2)nnc1-c1cccs1,0.3,2.6%,-3.8,13.0%,12.7%,-1.0%
S=c1[nH]nc(-c2ccccc2)n1Cc1ccccc1,39.2,0.6%,7.8,10.6%,17.8µM*,?
Clc1ccc(NCn2cncn2)nc1,-5.2,-4.6%,14.4,-0.5%,18.9µM*,?
C=C(CC)C(=O)c1ccc(OCC(=O)O)c(Cl)c1Cl,77.3,-2.2%,3.8[20.6 µM],?,14.1µM*!,-26.6%
c1ccc(-n2nnnc2OCCOc2nnnn2-c2ccccc2)cc1,7.3,0.9%,6.2,10.7%,2.51µM*,-5.7%
COc1ccc(NC(=O)C(=O)N/N=C/c2cc(C)n(-c3cccc(Cl)c3Cl)c2C)c(OC)c1,-26.2,-6.1%,3.8,-14.6%,31.6µM*,?
Cc1ccc(N(CC(=O)NCCSc2ccccc2)S(=O)(=O)c2ccc(F)cc2)cc1,/,/,2.5,/,/,/
CCOC(=O)c1c(-c2cccc([N+](=O)[O-])c2)csc1NC(=O)CCCOc1ccccc1OC,39.9,2.3%,-5.4,-5.4%,28.2µM*,?
O=C(CSc1ncccn1)NC(=O)NCc1ccco1,/,6.2%,/,1.6%[46 µM],-5.2%,/
Cc1ccc(-c2csc(N(C)C(=O)c3c(C)nn(-c4ccccc4)c3Cl)n2)cc1,-98.7*,3.5%,-2.3[1.84 µM],-18.0%,-9.0%,-17.5%
Cc1ccc(C)n1-c1ccc(C(=O)Nc2ccccc2F)cc1,/,-6.1%,/,/,?,/
